Experimental data published in PubChem BioAssay (EPA / NIEHS).
Values joined by “and” are separate entries in the source; they are usually repeats but may differ in a detail not shown here. Identical values can stand only once. Inconclusive results are not listed. Where a structure was tested more than once in an assay, its records may differ in their call. Active and inactive are the calls of the source. The calls were made as follows: active = hit-call score of the fitted dose curve at least 0.9, where 1 is the maximum; inconclusive = response in the unintended direction; inactive = score below 0.9.

Biological target: human Retinoid X Receptor beta (RXRb), RXRB (gene 6257) (UniProt P28702)
Sequence (P28702 whole entry, looked up): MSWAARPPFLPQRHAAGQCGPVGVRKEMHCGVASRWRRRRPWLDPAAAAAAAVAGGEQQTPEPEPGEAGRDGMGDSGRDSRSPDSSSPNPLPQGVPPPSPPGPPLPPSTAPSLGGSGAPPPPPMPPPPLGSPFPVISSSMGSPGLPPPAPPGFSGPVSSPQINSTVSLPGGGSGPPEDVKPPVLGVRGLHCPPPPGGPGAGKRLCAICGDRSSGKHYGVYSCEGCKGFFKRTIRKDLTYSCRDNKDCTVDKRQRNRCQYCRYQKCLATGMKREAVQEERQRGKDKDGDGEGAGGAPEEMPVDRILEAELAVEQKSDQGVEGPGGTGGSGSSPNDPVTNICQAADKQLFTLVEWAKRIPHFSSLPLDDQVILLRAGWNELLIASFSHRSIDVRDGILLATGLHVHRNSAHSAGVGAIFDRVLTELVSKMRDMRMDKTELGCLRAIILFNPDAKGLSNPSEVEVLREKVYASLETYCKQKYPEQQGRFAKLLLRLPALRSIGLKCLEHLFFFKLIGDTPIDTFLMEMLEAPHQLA
Assay: ATG_RXRb_TRANS: Attagene TRANS-FACTORIAL HepG2 Assay for human Retinoid X Receptor beta (RXRb) (AID 2283013)
Procedure: ATG_TRANS is a cell-based, multiplexed-readout assay that uses HepG2, a human liver cell line, with measurements taken at 24 hours after chemical dosing in a 24-well plate.ATG_RXRb_TRANS is one of 30 assay component(s) measured or calculated from the ATG_TRANS assay. It is designed to make measurements of mRNA induction, a form of inducible reporter, as detected with fluorescence intensity signals by Reverse transcription polymerase chain reaction (RT-PCR) and Capillary electrophoresis technology.Data from the assay component ATG_RXRb_TRANS was analyzed into 1 assay endpoint. This assay endpoint, ATG_RXRb_TRANS, was analyzed in the positive analysis fitting direction relative to DMSO as the negative control and baseline of activity. Using a type of inducible reporter, measures of mRNA for gain-of-signal activity can be used to understand the reporter gene at the transcription factor-level as they relate to the gene RXRB. Furthermore, this assay endpoint can be referred to as a primary readout, because this assay has produced multiple assay endpoints where this one serves a reporter gene function. To generalize the intended target to other relatable targets, this assay endpoint is annotated to the nuclear receptor intended target family, where the subfamily is non-steroidal.
Human liver HepG2 cells are transiently transfected with multiple reporter transcription units (MRTUs) in 6-well plates using FuGene 6 reagent (Roche; 3 ml FuGene/1 mg DNA). The MRTU constructs are regulated by a cis-regulating element (promoter). […] A major difference between the CIS and TRANS system is that in CIS activities of endogenous TFs are measured, whereas the TRANS assay evaluates changes in activities of exogenous, chimeric NR-Gal4 proteins. […] At the end of 24 hour incubation, total RNA was isolated using TriZol reagent (Invitrogen). The isolated RNA is then reverse-transcribed using oligo(dT) primer and Mo-MLV reverse transcriptase (Invitrogen) with DNAse I (Ambion) treatment for 30 min. The one-tenth of the produced cDNA was amplified by PCR using Taq DNA polymerase (Invitrogen) and two reporter sequence-specific primers. The PCR products were fluorescently labeled by primer extension with 6-arboxyfluorescein (6-FAM) 5'-labeled reporter sequence-specific primer (2 min at 95 C, 20 s at 68 C and 10 min at 72 C) and these products were digested with 5U of HpaI (New England Biolabs) for 2h at 37 C. The fragments were purified using Qiaquick PCR columns (Qiagen), analyzed on an ABI 3130xL genetic analyzer (Applied Biosystems) with peak positions identified by using a set of X-rhodamine (ROX)-labeled MapMarker1000 molecular weight standards (BioVentures). The raw capillary electrophoresis data was processed using Attagraph software (Attagene).

SMILES	outcome	AC50
C=CCc1ccc(OC)cc1	inactive	–
C1CCC(NC2CCCCC2)CC1	inactive	–
BrCCBr	–	48.2 µM (active)
O=C(CCl)CCl	inactive	–
COP(=O)(OC)O/C(=C\Cl)c1cc(Cl)c(Cl)cc1Cl	–	25.7 µM (active)
CNC(=O)O/N=C/C(C)(C)S(C)=O (stereo not given)	inactive	–
CC(C)(C)CC(C)(C)c1ccc(O)cc1	–	11.1 µM (active) and 4.81 µM (active) and 6.61 µM (active)
O=C1C2(Cl)C3(Cl)C4(Cl)C(Cl)(Cl)C5(Cl)C3(Cl)C1(Cl)C5(Cl)C24Cl (stereo not given)	inactive	2.67 µM (active) and 7.57 µM (active)
CN(C)N=O	inactive	–
CC(C#N)CCC#N (stereo not given)	inactive	–
COc1cc(OC)nc(NC(=O)NS(=O)(=O)c2ncccc2C(=O)N(C)C)n1	inactive	–
O=C(O)C(F)(F)C(F)(F)C(F)(F)C(F)(F)C(F)(F)C(F)(F)F	inactive	51.7 µM (active) and 56.5 µM (active)
CC(C)C1CCC(Cc2ccc(Cl)cc2)C1(O)Cn1cncn1 (stereo not given)	inactive	–
CC(C)(c1ccc(OCC2CO2)cc1)c1ccc(OCC2CO2)cc1 (stereo not given)	inactive	–
O=C(O)C(F)(F)C(F)(F)C(F)(F)C(F)(F)C(F)(F)C(F)(F)C(F)(F)C(F)(F)C(F)(F)C(F)(F)F	inactive	13.5 µM (active)
Nc1cccc2ccccc12	inactive	–
COP(=S)(OC)Oc1ccc(Sc2ccc(OP(=S)(OC)OC)cc2)cc1	inactive	–
CC1(C)Cc2cccc(O)c2O1	inactive	–
Nc1cccc(Cl)c1	inactive	–

SMILES	outcome	AC50
CC(C)(c1ccccc1)c1ccc(O)c(C(C)(C)c2ccccc2)c1	–	1.66 µM (active)
CC1CN1P(=O)(N1CC1C)N1CC1C (stereo not given)	inactive	–
CCNc1nc(NC(C)(C)C)nc(SC)n1	–	15.5 µM (active)
CCOP(OCC)OCC	inactive	–
O=C(c1ccccc1)C(Cl)Cl	inactive	–
CCC(=O)C(CC(C)N(C)C)(c1ccccc1)c1ccccc1 (stereo not given)	inactive	–
CCCCC(CC)CO[N+](=O)[O-] (stereo not given)	–	99.5 µM (active)
ClCc1cccnc1	inactive	–
CC(=O)c1cc(C(C)(C)C)cc2c1CCC2(C)C	–	0.446 µM (active)
COP(=S)(OC)Oc1cc(Cl)c(Cl)cc1Cl	–	68.2 µM (active)
Nc1ccc(-c2ccc(N)c(Cl)c2)cc1Cl	–	11.2 µM (active)
Nc1ncc([N+](=O)[O-])s1	inactive	–
COP(=S)(OC)Oc1c(Cl)cc(C)cc1Cl	–	22 µM (active)
CCOC(=O)/C=C(C)/C=C/C[C@@H](C)CCCC(C)C	–	26.9 µM (active)
O=C/C=C/c1ccccc1	inactive	–
C=C(C)C(=O)[O][Sn]([CH2]CCC)([CH2]CCC)[CH2]CCC	–	0.0323 µM (active)
O=Cc1cccc(Oc2ccccc2)c1	inactive	–
ClCC(Cl)CCl	inactive	–
